From PubChem BioAssay (Tox21) come the findings set out here.

Test [1] is described as follows: qHTS assay to test for compound auto fluorescence at 535 nm (green) in HEK293 cells (AID 720680). For orientation: Quantitative high-throughput screening tests each substance at several concentrations.
Test [2] is described as follows: qHTS assay to test for compound auto fluorescence at 460 nm (blue) in HEK293 cell free culture (AID 720681). An outline of the steps: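 Blue fluorescence (Ex 405/Em 460 nm, triamterene-equivalent) was read immediately after pin transfer of compound or DMSO into medium (DMEM, 10% FBS) without cells.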
Test [3] is described as follows: qHTS assay to test for compound auto fluorescence at 535 nm (green) in HEK293 cell free culture (AID 720682). An outline of the steps: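 Green-label autofluorescence (485 nm excitation, 535 nm emission) measured on compound added to cell-free culture medium (DMEM, 10% FBS). Output is expressed relative to fluorescein.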
Test [4] can be described thus: qHTS assay to test for compound auto fluorescence at 590 nm (red) in HEK293 cell free culture (AID 720683). An outline of the steps: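 Red-channel autofluorescence of compounds in culture medium (DMEM, 10% FBS), no cells, measured at 540/590 nm. Rose Bengal sodium is the reference fluorophore for equivalence.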
The nature of test [5]: qHTS assay to test for compound auto fluorescence at 590 nm (red) in HepG2 cell free culture (AID 720684). The procedure, abridged:
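Cell-free; medium MEM + 10% FBS; compound or DMSO added by pintool; read Ex 540/Em 590 nm; Rose Bengal sodium as red reference fluorophore.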

A short description of test [6]: qHTS assay to test for compound auto fluorescence at 460 nm (blue) in HepG2 cell free culture (AID 720685). The procedure, abridged:
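Cell-free plates of MEM plus 10% FBS received 23 nL compound or DMSO vehicle; blue-channel (405/460 nm) intensity scored against triamterene as reference fluorophore.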

Test [7] is described as follows: qHTS assay to test for compound auto fluorescence at 535 nm (green) in HepG2 cell free culture (AID 720686).
Test [8] is described as follows: qHTS assay to test for compound auto fluorescence at 460 nm (blue) in HepG2 cells (AID 720687). An outline of the steps:
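Blue-channel autofluorescence (Ex/Em 405/460 nm, triamterene-equivalent) was measured after 1 hr compound exposure at 37 C, 5% CO2. Cells were HepG2, plated overnight at 37 C in MEM plus 10% FBS.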

The target of test [9] is Glucocorticoid receptor (Homo sapiens) (UniProt P04150). In words: qHTS assay to identify small molecule agonists of the glucocorticoid receptor (GR) signaling pathway (AID 720691; active means well fitted activation curve with a large enough effect in the signal ratio in the repeat runs, not every such curve was filed as active; the % refers to the signal ratio). An outline of the steps: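 Steps: seed GR-bla HeLa cells, incubate 4 h at 37 C/5% CO2; pin-transfer DMSO-dissolved compounds; incubate 18 h at 37 C; add LiveBLAzer B/G FRET substrate; after 2 h at room temperature, measure fluorescence.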

Test [10] shares this target. Description: qHTS assay to identify small molecule antagonists of the glucocorticoid receptor (GR) signaling pathway (AID 720692; active means well fitted inhibition curve with a large enough effect in the signal ratio in the repeat runs, not every such curve was filed as active; the % refers to the signal ratio). The procedure, abridged: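 Antagonism was scored as loss of dexamethasone-driven (5 nM final) reporter signal in HeLa cells bearing a glucocorticoid response element–beta-lactamase construct, after 18 h compound exposure at 37 C and 2 h FRET substrate loading.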

Test [11] in a line: qHTS assay to identify small molecule antagonists of the glucocorticoid receptor (GR) signaling pathway - cell viability counter screen (AID 720693). Further: nearly all actives have a fitted effect of over 55% in size.
Test [12] can be described thus: qHTS assay for identifying genotoxic compounds that show differential cytotoxicity against isogenic chicken DT40 cell lines with known DNA damage response pathways - wild type cell line (AID 743012). Further: nearly all actives have a fitted effect of over 60% in size. Further: potency means the concentration at half of the fitted maximal effect. The procedure, abridged: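 Cytotoxicity in repair-proficient parental chicken DT40 cells serves as the comparator for Rad54/Ku70- and Rev3-deficient lines. Cells were exposed to compounds for 40 h at 37 C/5% CO2, and ATP-based luminescence (CellTiter-Glo) measured viability.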

A short description of test [13]: qHTS assay for identifying genotoxic compounds that show differential cytotoxicity against isogenic chicken DT40 cell lines with known DNA damage response pathways - Rev3 mutant cell line (AID 743014). Further: nearly all actives have a fitted effect of over 55% in size. Further: potency means the concentration at half of the fitted maximal effect.
Test [14] in a line: qHTS assay for identifying genotoxic compounds that show differential cytotoxicity against isogenic chicken DT40 cell lines with known DNA damage response pathways - Rad54/Ku70 mutant cell line (AID 743015). Further: nearly all actives have a fitted effect of over 60% in size. Further: potency means the concentration at half of the fitted maximal effect.
Test [15] can be described thus: qHTS assay to identify small molecule antagonists of the androgen receptor (AR) signaling pathway - cell viability counter screen (AID 743033; further: nearly all actives have a fitted effect of over 45% in size; further: potency means the concentration at half of the fitted maximal effect).
Test [16] is described as follows: qHTS assay to identify small molecule antagonists of the androgen receptor (AR) signaling pathway using the MDA cell line - cell viability counter screen (AID 743041; further: nearly all actives have a fitted effect of over 45% in size). An outline of the steps: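 Viability read by CellTiter-Fluor fluorescence in the same wells as the antagonist screen, added after 15.5 h of a 16 h, 37C exposure. Human breast carcinoma MDA-kb2 AR-luc cells, compounds co-dosed with agonist R1881.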

Several values for one entry are separate records, joined by “and”; a condition that tells them apart may be missing. Identical values can stand only once. Results filed as inconclusive are left out. Some compounds were tested as several samples or in several runs, with calls that do not always agree. Activity calls are given as the source filed them. Unless noted, the call rests on the fitted dose curve; in most records, active means well fitted curve in the direction sought with a large enough effect in the repeat runs; inconclusive means weak or mixed curves; inactive means no such curve, though single readings can be large; an effect the other way counts as inactive or inconclusive.

Chain of Glucocorticoid receptor (Homo sapiens) (P04150 whole entry, looked up): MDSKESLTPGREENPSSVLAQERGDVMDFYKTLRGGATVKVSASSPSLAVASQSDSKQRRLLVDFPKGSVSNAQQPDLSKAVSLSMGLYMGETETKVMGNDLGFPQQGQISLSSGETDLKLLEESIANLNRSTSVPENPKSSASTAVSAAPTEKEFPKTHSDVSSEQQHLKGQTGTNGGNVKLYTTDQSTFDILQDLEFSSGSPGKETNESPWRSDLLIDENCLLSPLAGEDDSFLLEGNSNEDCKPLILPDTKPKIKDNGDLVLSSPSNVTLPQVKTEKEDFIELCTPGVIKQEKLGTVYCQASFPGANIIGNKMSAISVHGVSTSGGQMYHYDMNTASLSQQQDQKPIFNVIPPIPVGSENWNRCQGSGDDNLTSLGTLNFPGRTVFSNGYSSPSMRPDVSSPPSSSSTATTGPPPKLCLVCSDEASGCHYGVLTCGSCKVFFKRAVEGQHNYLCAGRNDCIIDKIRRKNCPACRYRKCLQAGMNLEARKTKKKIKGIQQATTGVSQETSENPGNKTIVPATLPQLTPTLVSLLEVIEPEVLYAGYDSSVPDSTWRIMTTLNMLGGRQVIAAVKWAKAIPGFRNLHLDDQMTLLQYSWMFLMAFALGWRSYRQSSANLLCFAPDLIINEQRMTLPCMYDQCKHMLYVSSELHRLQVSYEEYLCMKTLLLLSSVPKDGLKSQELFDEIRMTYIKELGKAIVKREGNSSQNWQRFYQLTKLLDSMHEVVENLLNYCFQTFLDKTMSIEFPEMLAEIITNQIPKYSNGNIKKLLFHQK

In the case of `CC(=O)OC/C=C(\C)CCC=C(C)C`, the compound was classed as inactive in test [1], in test [3], in test [4], in [5], in test [7] and in [9]. The Potency result in [2], in [6], in test [8], in test [10], in test [11] and in test [12] was “inactive” throughout. The Potency entry in test [13], in test [14], in test [15] and in test [16] was “inactive” throughout.
Consider `Brc1ccc(Oc2ccc(Br)cc2)cc1`, for which the result in test [1], in test [3], in test [4], in [5], in [7] and in test [9] was inactive. Also, the Potency result in test [2], in test [6], in [8], in test [10], in test [11] and in test [12] was “inactive” each time. In addition, the Potency result in [13], in test [14], in test [15] and in [16] was “inactive” in each case.
Regarding `O=C1O[C@H]([C@H](O)CO)C(O)=C1O`, the result in [1], in [3], in test [4], in [5], in test [7] and in [9] was inactive. Moreover, the Potency result in test [2], in test [6], in [8], in test [10], in test [11] and in test [13] was “inactive” in each case. Moreover, the Potency result in test [14], in test [15] and in test [16] was “inactive” in each case.
For the compound `NC1CCCCC1N` (stereo not drawn), the call in test [1], in [3], in test [4], in test [5], in test [7] and in test [9] was inactive. In addition, the Potency entry in test [2], in test [6], in test [8], in test [10], in test [11] and in test [12] was “inactive” each time. The Potency entry in test [13], in test [14] and in test [15] was “inactive” throughout.
As to `Cc1cccc(C)c1[N+](=O)[O-]`, the outcome in test [1], in test [3], in [4], in test [5], in [7] and in [9] was inactive. Moreover, the Potency entry in [2], in test [6], in [8], in test [11], in test [12] and in test [13] was “inactive” in each case. Besides, the Potency entry in [14] and in [16] was “inactive” throughout.
For the compound `Cc1cc(C)c(O)c(C)c1`, the call in test [1], in test [3], in [4], in [5], in test [7] and in test [9] was inactive. Further, the Potency result in test [2], in [6], in test [8], in test [10], in [11] and in [13] was “inactive” throughout. Also, the Potency entry in test [14] and in test [15] was “inactive” throughout.
`CC(CN1c2ccccc2Sc2ccccc21)N(C)C` (stereo not drawn): the outcome in test [1], in test [3], in [4], in test [5] and in [7] was inactive. Besides, the Potency entry in [2], in test [6], in [8] and in test [11] was “inactive” throughout. Also, the Potency was 21.1 µM (active) and 55 µM (active) and 54.5 µM (active) in test [12]; 26.6 µM (active) and 27.6 µM (active) and 24.3 µM (active) in test [13]; 26.6 µM (active) and 30.9 µM (active) and 54.5 µM (active) in test [14]; “inactive and 44.1 µM (active)” in test [15].
As to `CN1Cc2c(N)cccc2C(c2ccccc2)C1` (stereo not drawn), the result in [1], in test [3], in [4], in test [5], in [7] and in test [9] was inactive. In addition, the Potency result in test [2], in test [6], in test [8], in test [10], in test [11] and in [12] was “inactive” in each case. The Potency result in test [15] is “inactive”. Also, the Potency result in test [13] is “inactive and 61.1 µM (active)”; in [14], “inactive and 54.5 µM (active)”.
As to `N#CCC(=O)O`, the call in test [1], in test [3], in [4], in test [5], in [7] and in [9] was inactive. Besides, the Potency entry in [2], in [6], in test [8], in [10], in test [11] and in test [12] was “inactive” each time. Besides, the Potency entry in [13], in test [14] and in [15] was “inactive” in each case.
